Shown are actives, neighbours in structure and some others; about 14% of the full set was active somewhere.
Pf growth 48h = inhibits P. falciparum growth in the first generation, 48 h | actives 5.9% (n = 310,000) | P. falciparum luciferase growth in erythrocytes, 48 h | Potency, µM (highest dose often 28.7 µM), actives largely listed as inhibitors
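Cell-based growth assay: transgenic P. falciparum expressing firefly luciferase, cultured in red cells within RPMI 1640 containing 0.5% w/v Albumax, 24 mM bicarbonate and gentamycin. A drop in luciferase activity indicates inhibition.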
HCV inh = inhibitors of hepatitis C virus infection; Huh7.5.1 HCVcc-Cre infection, luciferase reporter, 44 h; Potency, µM (doses to about 41.8 µM), usual class: inhibitors; actives 3.4% (n = 340,000)
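Cells (1,000/well) were plated 4 h before compound, then infected with HCVcc-Cre virus (~0.5 moi). After 44 h further culture, infection was read as luciferase luminescence following a 15 min substrate incubation at room temperature.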
HCMV antiviral = blocks human cytomegalovirus replication; HFF cells, HCMV-luciferase reporter, 72 h; active compounds read low; activity change, negative = inhibition, % at 57.5 µM; actives 4.5% (n = 410,000); AID 1259415; in the data active = activity change below about -60%; inconclusive = no clear call, values can overlap the other calls; inactive = above about -39%
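Inhibition of viral replication was scored as loss of reporter luminescence in HFFs infected with HCMV-luciferase (MOI 1 PFU/cell) for 72 h; compounds tested at 2 doses, normalized to buffer and Salinomycin controls.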
Marburg entry inh = Marburg virus entry inhibition; Marburg virus pseudotyped entry inhibition, cell reporter; Potency, µM (highest dose often 37.8 µM), most hits filed as inhibitors; actives 1.8% (n = 300,000); AID 540276; calls by dose curve; tested in HEK293 cells
Lassa entry inh = Lassa virus entry inhibition; Lassa virus pseudotype entry inhibition, cell reporter; Potency, µM (titrated, usually from 37.9 µM), usual class: inhibitors; actives 1.2% (n = 300,000); AID 540256; calls by dose curve; tested in HEK293 cells; also: nearly all actives have a fitted effect of over 50% in size
Pf growth 96h = P. falciparum growth inhibition at 96 hours. P. falciparum luciferase reporter growth, 96 h. Potency, µM (top dose mostly 28.7 µM), hits mostly inhibitors. actives 6.9% (n = 320,000). AID 504834
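96 h incubation, 37 C, 5% CO2, of luciferase-reporter P. falciparum-infected RBCs (2% hematocrit, 0.05% parasitemia final) with test compounds; endpoint luminescence.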
A number is an active result; - = inactive; ? = inconclusive; . = no result shown; ! = repeats disagree; [ ] = another dose, or the depositor's remark. Unless noted, calls follow the shape of the dose curve; as a rule, active = well fitted inhibition curve with a large enough effect; inconclusive = small, poorly fitted or top-dose-only effect, or another doubt; inactive = no such curve, though single readings can be large or run the other way.

SMILES | Pf growth 48h | HCV inh | HCMV antiviral | Marburg entry inh | Lassa entry inh | Pf growth 96h
COc1ccc(C2C(C#N)=C(N)N(c3ccccc3)C3=C2C(=O)CCC3)cc1Cn1cc([N+](=O)[O-])cn1 (stereo not drawn) | 8.3µM | ? | - | ? | ? | 15µM
O=C(Nc1cccc(C(F)(F)F)c1)C(Sc1ncnc2ccccc12)c1ccccc1 (stereo not drawn) | 7.4µM | - | - | ? | - | ?
COc1cc(C2CC(=O)C=C(O)C2)cc(OC)c1OC (stereo not drawn) | 5.86µM | - | - | ? | - | ?
CC(=O)Nc1ccc(NC(=O)Cn2c(=O)n(-c3ccc(C)cc3)c(=O)c3oc4ccccc4c32)cc1 | - | - | -64.9 | ? | ? | ?
COc1ccccc1OCCOC(=O)Nc1ccccc1 | - | - | - | - | - | 8.3µM
Cc1cn2c(=O)cc(COC(=O)c3ccc(NC(=O)C(C)Oc4ccccc4)cc3)nc2s1 (stereo not drawn) | . | . | - | . | ? | .
COc1ccc(CC(=O)Nc2sc3c(c2C(=O)Nc2cccc(Cl)c2)CCCCC3)cc1 | . | . | -106.4 | . | - | .
O=C(O)CCC(=O)N1CCCC1C(=O)O (stereo not drawn) | . | . | . | - | - | .
COc1ccc(NC(=O)N2C[C@H]3[C@@H](c4ccccc42)[C@@H](CO)N3C(=O)C2CC2)cc1 | . | . | - | . | . | .
COC(=O)N1C2CCCCC2=NN(c2ccccc2)N1C(=O)OC (stereo not drawn) | . | . | - | . | . | .
Cn1c2ccccc2c2c(C(=O)N3CCN(c4ccc(F)cc4)CC3)cn(C3CCCCC3)c(=O)c21 | . | . | - | ? | ? | .
CCOC(=O)C(=O)Nc1nc(-c2ccc3c(c2)CCN3C(=O)C2CC2)c(C)s1 | - | - | - | - | - | -
CCOCCCn1c(SCC(=O)NC2CCCC2)nc2ccccc2c1=O | - | - | - | . | . | ?
CCOc1ccccc1NC(=O)c1ccccc1-c1nc(-c2ccccc2OC)no1 | ? | 11µM | - | ? | ? | ?
O=C(NCCC1=CCCCC1)c1c(O)nc2sccn2c1=O | 11.7µM | ? | . | - | - | ?
CC(C)Oc1ccc(CCC(=O)N/N=C/c2ccc3c(c2)OCO3)cc1 | . | - | - | - | ? | -
OCc1cccc(-c2csc(C(O)(c3ccccc3)C(F)(F)F)n2)c1 (stereo not drawn) | . | . | - | . | . | .
COc1ccc(CNC(=O)C(=O)c2cn(CC(=O)N3CCCC3)c3ccccc23)cc1 | - | . | - | - | ? | ?
CCN(c1cccc(C)c1)C(CNS(=O)(=O)c1ccccc1)c1ccccc1 (stereo not drawn) | . | . | - | ? | - | .
S=C(NCc1ccco1)Nc1cc(Cl)c(Cl)cc1Cl | - | 25µM | ? | - | - | -
COC(=O)c1ccc(Cn2c(C)c(C(=O)NCc3cccc([N+](=O)[O-])c3)sc2=O)o1 | . | . | - | . | . | .
CCOC(=O)Cc1ccc(NC(=O)c2cccc([N+](=O)[O-])c2)cc1 | - | - | -60 | . | . | -
COc1cccc(C2C(C(=O)Nc3cccnc3)=C(C)Nc3nnnn32)c1OC (stereo not drawn) | ? | - | -69.2 | ? | - | -
O=C(Nc1nccs1)c1ccc([N+](=O)[O-])cc1Cl | - | - | - | . | . | 10µM
Cn1c(=S)c2[nH]c(SCCN)nc2n(C)c1=O | . | - | - | - | - | .
SMILES | Pf growth 48h | HCV inh | HCMV antiviral | Marburg entry inh | Lassa entry inh | Pf growth 96h
Cc1ccc(-c2nc(NC(=O)CSc3cc(C)c4ccccc4n3)ns2)cc1 | - | -[8.37 µM] | - | ? | - | 15µM
CC(=O)Nc1ccc2c(c1)n(C)c(=O)n2C | - | - | - | - | - | .
Cc1ccc2oc(-c3ccc(NC(=O)c4ccc5c(c4)OCO5)cc3)nc2c1 | - | ? | - | - | - | -
CCCNC(=O)Cn1nc(-c2ccc(OC)cc2)c2cnc3ccc(F)cc3c21 | . | . | - | . | ? | .
CNC(=O)N(O)C1N(c2ccccc2)C(=S)SC1(C)C (stereo not drawn) | - | - | - | ? | - | 2.08µM
CCC(C)c1ccc(NC(=O)COc2c(F)c(F)c(C(F)(F)F)c(F)c2F)cc1 (stereo not drawn) | - | - | - | - | - | 2.1µM
CCCn1c(=S)[nH]c2cc(C(=O)N3CCN(C4CCCCC4)CC3)ccc2c1=O | - | - | - | - | - | 10µM
Cc1cc(C)n(-c2nc3ccccc3[nH]c2=O)n1 | - | - | - | - | - | -
COc1ccc(CN2CCN(CCCc3ccccc3)C(CCO)C2)c(OC)c1 (stereo not drawn) | - | - | - | . | . | ?
CCOCCn1c(SCc2ccccc2)nc2c1c(=O)[nH]c(=O)n2C | ? | - | - | . | . | -
